Results from the supplement of paper PMC12632987.
The full ranking holds about 4,500 sequences; the median of “median log2 fold change of GCK-ALFA target abundance (FLAG IP / Myc IP barcode read proportion)” is about 0.078, and the lowest 2% start at about -0.6. Shown is part of a subset that was picked to be rich in the lowest values.

B1: GBRAP_52_5986 (protein)
chain: MKEEAKKIAEELVKLMLEGKEEEAEKLMKEIAENKSQEFILMVMEELAKMAKTATPEEVDAIVDTALMLGDIALEAGFDEAEIDDAEARVAAAAVENLKK
B2: GBRAP_64_6489 (protein)
chain: MEEIEESLEELLKLVEELLEAVKDLSEELQKKVEEVKRLVEEAKTASLEERLDLTVEAAKLLNEILKNPELTEEQKELAGLALDKASELAWLLFEAEEEE
B3: GBRAP_11_2748 (protein)
chain: KKEKLKEIAKAAEELAALLDKLIAEGVDNAELQAAAEKALKELAELVEKYGDESLKKLVAIIQEEFAQAKADPATAEAHWRNALAAARVLAGQVLLEIEE
B4: GBRAP_160_4544 (protein)
chain: KEKVEEAIKDIDERAAFVKSLVGKVSTEELINFFDVEVGSFIMELEELGLLTDELGEEIDKIADETKATLKANPNASDEEKKALIDEAAEKIKEAILKHS
B5: GBRAP_26_5425 (protein)
chain: LDEAVERAIERISAAAAELLDPETAAAVRAVVTDELLEAEEEIEEEDLSEEEVEELLEEVLEEIEEDLEELGVPAEKRARLVAVAEEELEEVLEEWKEER
B6: GBRAP_78_6625 (protein)
chain: EIKKLLEKALKKVEEAAKLATKIPSEEGIEILDHLIDAFEYIEEAIEEGGDLEKLEKALKHLEEALKEIEKLNNPELEELKKLVKEAIKLLKKAIELKKK
B7: GBRAP_39_5692 (protein)
chain: EEEEEDEDVVSYLQALAAGRLYETGKSLEEAYKEAKKILEEEAKRHPELKELLEELIKLADEKGEEAKEVLIGIAVLIEEGTPLEEIKEHIEKAINYFKK
B8: GBRAP_11_2756 (protein)
chain: KKEKLKEMAELAEKAAELVKKLLEEGVDNEELQEELEKVLKELKKLVKEYGDEADKKLVEIAEELWKKAKEDEENKEQYYKELLATLRVLSGDFLLEYEE

Biological target: GABARAP, O95166
Test: median log2 fold change of GCK-ALFA target abundance (FLAG IP / Myc IP barcode read proportion) (log2 ratio); each designed protein is fused to an ALFA-tag nanobody in HEK293 cells to bring the named protein to FLAG-tagged glucokinase (GCK); Myc marks an untargeted standard; higher = target protein stabilised (more abundant)
Details: target protein: 3xFLAG-MCP-GCK-ALFA reporter; HEK293 landing pad (RPLP)
Method in brief: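 Binders fused to an ALFA nanobody were recombined as a library into HEK293 landing-pad cells, which were induced with 2 μg mL^−1 doxycycline and then transfected to express a FLAG-tagged target and a Myc-tagged standard. After 48 h, circular RNA barcodes recovered by anti-FLAG and anti-Myc immunoprecipitation of lysates were reverse transcribed, amplified and sequenced. Each binder's target abundance is the median log2 ratio of FLAG to Myc barcode read proportions, from barcodes present at ≥10^−7 in both replicates, binders carrying ≥3 barcodes per replicate, a 10^−6 pseudocount and pooled replicates.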

GABARAP, O95166, sequence (O95166 whole entry, the tested form may be a part): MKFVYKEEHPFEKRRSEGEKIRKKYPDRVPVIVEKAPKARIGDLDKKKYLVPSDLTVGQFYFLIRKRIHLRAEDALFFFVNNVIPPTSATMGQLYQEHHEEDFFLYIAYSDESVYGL

B1 and B2 are within 0.2 log units of each other in “median log2 fold change” value: -0.152 for the first, 0.0238 for the second.

B3 and B4 are within 0.2 log units of each other in “median log2 fold change” value: 0.194 for the first, 0.0163 for the second.

First: B5
Second: B6
The “median log2 fold change” value of the first is lower: -0.608 for the first, 0.283 for the second.

B7 and B8 are within 0.2 log units of each other in “median log2 fold change” value: 0.284 for the first, 0.0874 for the second.
